Source: PubChem
aSyn yeast inh: qHTS of alpha-syn Inhibitors; Potency, µM (doses to about 46.1 µM), without a hit: at the top dose growth rescue (activation), actives largely listed as activators; Yeast expressing alpha-synuclein, growth rescue, BacTiter-Glo, 24 h; 370,000 compounds, 0.14% hits; also: % of control where 0% means no effect; nearly all actives have a fitted effect of over 65% in size
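Screening used galactose-induced yeast with toxic alpha-synuclein levels, exposed to compound for 24 hr at 30 deg C. Cell growth, read with BacTiter-Glo luminescence, gave the measured signal.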
Mito fusion act: qHTS Assay for Small Molecule Inhibitors of Mitochondrial Division or Activators of Mitochondrial Fusion; S. cerevisiae fusion-defective mutant growth rescue, CellTiterGlo 48 h; Potency, µM (top dose mostly 46.1 µM), inactives show at the top dose growth rescue (activation), hits mostly activators; 320,000 compounds, 0.23% hits; also: % of control where 0% means no effect; nearly all actives have a fitted effect of over 45% in size
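Growth-rescue viability read-out: after 48 h at the non-permissive 37C in glycerol/ethanol YPEG, yeast mitochondrial fusion mutants are measured by CellTiterGlo luminescence; compounds (23 nl pinned per well) restoring growth score as division inhibitors or fusion activators.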
FUS yeast rescue: qHTS for Suppressors of FUS Proteinopathy: Primary screen using FUS-linked yeast assay. 390,000 compounds, 0.24% hits. S. cerevisiae FUS-expressing, growth rescue, OD600, 24 h. AID 1347120, 2019. Potency, µM (series often up to 76.6 µM), hits mostly activators;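 also: plate controls were DMSO vehicle for no effect and reference control for full effect; nearly all actives have a fitted effect of over 55% in size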
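Absorbance at 600 nm, taken 24hr after compound addition, measured rescue of FUS-yeast growth at 30C. Induction used 2% galactose with seeding at OD 0.005. Controls: CP55940 from 92uM final, DMSO only.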
Abeta rescue: qHTS for compounds that reverse cellular toxicity of Amyloid beta (A-beta) peptide in yeast: Primary Screen. yeast expressing A-beta42, growth rescue, OD600, 48 h; response scale: 0% DMSO, 100% iron-clioquinol control. Potency, µM (doses to about 46.1 µM), hits mostly activators. 410,000 compounds, 0.063% hits. AID 1347071, 2019; also: nearly all actives have a fitted effect of over 55% in size
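Yeast A-beta toxicity model in growth medium with pinned compounds, 48 h at 30 C; growth read as absorbance at 600 nm. Normalized to FeCl3/clioquinol equimolar mix (positive) and DMSO (negative).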
TDP-43 yeast inh: qHTS of TDP-43 Inhibitors; TDP-43 expressing yeast growth rescue, BacTiter-Glo, 24 h; Potency, µM (series often up to 46.1 µM), for inactives: at the top dose growth rescue (activation), usual class: activators; AID 652104, 2013; 410,000 compounds, 1.8% hits; also: % of control where 0% means no effect; nearly all actives have a fitted effect of over 50% in size
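Readout is BacTiter-Glo luminescence of cell growth, so inhibitors register as activators. TDP-43-expressing yeast at OD600=0.02 in galactose medium, after raffinose pregrowth to mid-log, were incubated with compound for 24 hr at 30 deg C.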
* marks the source's active call; other numbers are inactive results; i = inactive; ? = inconclusive; nt = no result shown. An excerpt weighted towards active compounds, which were near 2.2% of everything screened. Calls follow the shape of the dose curve; as a rule, active = well fitted curve in the direction sought with a large enough effect; inconclusive = small, poorly fitted or top-dose-only effect, or another doubt; inactive = no such curve, though single readings can be large; an effect the other way counts as inactive or inconclusive. Potency is read from the fitted curve at half-maximal effect.

SMILES	aSyn yeast inh	Mito fusion act	FUS yeast rescue	Abeta rescue	TDP-43 yeast inh
CCOc1cc(/C=C/c2ccc3cccc([N+](=O)[O-])c3n2)ccc1O	1.7%	5.0%	nt	i	15.8µM*
CCC(=O)N1CCc2cc(Br)cc(S(=O)(=O)NCCc3cccc(C)c3)c21	nt	nt	i	i	5.6%
Cc1ccc(N2CC(C(=O)Nc3nnc(SCc4ccccn4)s3)CC2=O)cc1 (stereo not drawn)	1.1%	-6.2%	i	i	25.4%
O=C1[C@@H]2CSC(c3ccc(C(F)(F)F)cc3)N2C(=O)N1c1ccccc1 (stereo partly drawn)	nt	nt	i	i	12.6µM*
CNc1c(Cl)cc(/C=C2\C=Cc3ccccc32)cc1Cl	-1.5%	nt	nt	nt	nt
COc1ccc(OC)c(C2C(C(=O)c3ccc(C)o3)=C(O)C(=O)N2c2cc(C)on2)c1 (stereo not drawn)	0.4%	-2.2%	31.6µM*	i	-9.3%
CN(C)S(=O)(=O)Oc1ccc(Cl)cc1C(=O)Nc1cccc(C(F)(F)F)c1	0.1%	-0.7%	i	i	15.1%
N/C(=N\OC(=O)CCCOc1ccc(Cl)cc1Cl)c1ccccn1	2.0%	-4.4%	i	i	14.1µM*
O=C(CC(c1ccccc1)c1cc(Br)ccc1O)NCC1(c2ccccc2)CCCC1 (stereo not drawn)	nt	nt	?	i	?
NC(=O)c1ccccc1NC(=O)C1CCCN(c2ncnc3onc(-c4ccc(F)cc4)c23)C1 (stereo not drawn)	nt	nt	?	i	18.6%
O=C(Nc1nc(-c2ccco2)c(-c2ccco2)s1)c1ccc(F)cc1F	3.7%	-7.7%	i	i	-8.1%
Cc1ccc(-n2nc(C)cc2Nc2ncc(Cl)cc2Cl)cc1	-32.0%	-2.2%	nt	i	-49.3%
CC(=O)Oc1ccc(CN2C(=O)C(CCc3ccccc3)ON=C2c2cnccn2)cc1 (stereo not drawn)	16.6%	nt	i	i	14.1µM*
CCOC(=O)c1ccc(N2C(=O)C3C(C2=O)C(C(=O)c2ccc(Cl)cc2)N2CCCC32)cc1 (stereo not drawn)	3.2%	-2.6%	12.6µM*	i	-1.1%
CCCCNc1c(-c2cccc(-c3cc(C(C)=O)cs3)c2)nc2ccc(C)cn12	-7.2%	12.2%	i	i	11.2µM*
Cc1ccc(C(=O)Nc2nc(C(N)Cc3ccc(C(F)(F)F)cc3)cs2)cc1 (stereo not drawn)	-22.9%	nt	i	i	19.3%
CCOC(=O)c1ccc(N2CCN(c3cccc(Cl)c3)CC2)c(NC(=O)Nc2ccc(Cl)cc2)c1	nt	nt	i	i	-13.9%
Cc1cccc(-c2nn(-c3ccccc3)cc2CNCCO)c1	1.5%	nt	nt	nt	nt
CCn1ncc(Br)c1C(=O)Nc1ccccc1C(=O)OC	-7.1%	nt	i	i	14.1µM*
COC(=O)c1sccc1NC(=O)Nc1cc(OC)ccc1OC	8.6%	6.1%	i	i	17.8µM*
COc1ccc(-c2c(NC(=O)c3ccco3)oc3c(C)cccc3c2=O)cc1	0.4%	-2.9%	i	i	14.1µM*
O=C(Cc1ccc(F)cc1)c1ccc(O)cc1O	6.9%	9.9%	i	i	12.6µM*
C=C1C(=O)[C@]23C[C@H]1CCC2[C@]1(C)CCC[C@@](C)(C(=O)O)C1C[C@@H]3O (stereo partly drawn)	?	nt	i	i	?
COc1cccc(-n2cnnn2)c1	0.3%	-7.1%	i	i	14.6%
Cc1c(C(=O)N(C)c2ccccc2)sc2nc(-c3ccc(F)cc3)cn12	nt	nt	i	i	35.5µM*
CNc1ncc(C(=O)c2ccc(Cl)c(Cl)c2)s1	-4.9%	-4.7%	i	i	?
O=C1Nc2ccccc2C1=Nc1ccc2[nH]c3ccccc3c2c1	-2.5%	nt	nt	i	4.8%
CCCSc1nnc(NC(=O)c2sc3nc(-c4cccs4)ccc3c2N)s1	1.6%	8.7%	12.6µM*	i	-8.5%
Cc1ccc(CNC(=O)CCCCCn2c(=O)[nH]c3ccccc3c2=O)cc1	nt	nt	i	i	-2.0%
COc1cc(C)ccc1OCc1cc(C(=O)NC(c2ccccn2)C(F)(F)F)no1 (stereo not drawn)	1.2%	nt	i	i	-3.6%
